Source: PubChem BioAssay (EPA / NIEHS)
Some compounds were tested as several samples or in several runs, with calls that do not always agree. Active and inactive are the calls of the source. The calls were made as follows: active = hit-call score of the fitted dose curve at least 0.9, where 1 is the maximum; inactive = score below 0.9.

Assays:
[1] = ATG_ERE_CIS: Attagene CIS-FACTORIAL HepG2 Assay for Estrogen Response Element (ERE) (AID 2282940); conditions: HepG2 ERE cis-reporter, Attagene RNA transcript; actives raise or lower the signal
Outline: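 Cells used were human hepatoma HepG2, transfected with multiple reporter transcription units under cis-regulatory promoters. Reporter mRNA, read 24 h post-dosing via fluorescent RT-PCR products on capillary electrophoresis, was fitted bidirectionally relative to DMSO.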

[2] = ATG_Ets_CIS: Attagene CIS-FACTORIAL HepG2 Assay for human Erythroblast Transformation Specific (ETS) (AID 2282941); conditions: HepG2 ETS cis-reporter transcription, actives raise or lower the signal
Outline: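 Cis-regulated reporter mRNA induction in HepG2 (transient transfection), 24 h exposure, RT-PCR plus capillary electrophoresis detection; DMSO serves as negative control and baseline.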

[3] = target: Hepatocyte nuclear factor 3-beta (Homo sapiens) (UniProt Q9Y261); test: ATG_FoxA2_CIS: Attagene CIS-FACTORIAL HepG2 Assay for human Forkhead box A2 (FOXA2) (AID 2282942); conditions: HepG2 cis-reporter transcription factor activity, 24 h; actives raise or lower the signal
Outline: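 Transient MRTU transfection of HepG2 liver cells; 24 h treatment; total RNA → oligo(dT) RT → PCR → FAM primer extension → HpaI cut → CE. Bidirectional fit vs DMSO.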

[4] = ATG_GATA_CIS: Attagene CIS-FACTORIAL HepG2 Assay for human GATA Binding Protein (AID 2282944); conditions: HepG2 GATA cis-element reporter, Attagene multiplex mRNA; actives raise or lower the signal
Outline: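 Endogenous transcription factor activity was captured through cis-promoter-driven reporters in transfected HepG2 cells. After 24 h exposure, reporter transcripts were quantified by RT-PCR with fluorescent capillary electrophoresis, and responses fitted both directions against DMSO.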

[5] = ATG_GLI_CIS: Attagene CIS-FACTORIAL HepG2 Assay for human Zinc Finger Protein GLI1 (AID 2282945); conditions: HepG2, Attagene cis-factorial reporter mRNA, GLI element; actives raise or lower the signal
Outline: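 HepG2 cells transiently transfected with cis-promoter multiplexed reporter units report endogenous transcription factor activity. After 24 h chemical exposure, reporter mRNA was quantified by RT-PCR, 6-FAM labelling, HpaI digestion and capillary electrophoresis, with bidirectional fitting against DMSO.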

[6] = ATG_GRE_CIS: Attagene CIS-FACTORIAL HepG2 Assay for human Glucocorticoid Response Elements (GRE) (AID 2282947); conditions: HepG2 GRE cis-reporter, Attagene multiplex mRNA; actives raise or lower the signal
Outline: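 Cells (HepG2) bearing transfected cis-promoter reporter transcription units were treated with chemical for 24 hours. Reporter mRNA was measured via RT-PCR with capillary electrophoresis, and activity was fitted in both directions relative to DMSO.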

[7] = ATG_ISRE_CIS: Attagene CIS-FACTORIAL HepG2 Assay for human Interferon Regulatory Factor 1 (IRF1) binding to an Interferon-Stimulated Response Element (ISRE) (AID 2282948); conditions: HepG2 ISRE cis-reporter (Attagene), mRNA transcription readout; actives raise or lower the signal
Outline: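 Multiplexed mRNA reporter readout in human liver HepG2 cells: cis-element-driven reporters transfected, compound added for 24 h, transcripts amplified, fluorescently labelled and sized by capillary electrophoresis; curve fitting bidirectional against DMSO.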

[8] = ATG_M_32_CIS: Attagene CIS-FACTORIAL HepG2 Assay for M32 Transcription Factor (Internal Marker) (AID 2282949); conditions: HepG2 Attagene cis-factorial M32 reporter, mRNA; actives raise or lower the signal;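 also: background control marker of the multiplexed CIS panel rather than a real target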
Outline: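 HepG2 human liver cells transiently transfected with cis-promoter-driven multiple reporter transcription units, dosed 24 h. Reporter mRNA quantified by RT-PCR, FAM-labelled primer extension, HpaI digest and capillary electrophoresis; bidirectional fit versus DMSO baseline.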

[9] = ATG_M_06_CIS: Attagene CIS-FACTORIAL HepG2 Assay for M06 Transcription Factor (Internal Marker) (AID 2282950); conditions: HepG2 Attagene CIS-FACTORIAL M06 internal marker reporter; actives raise or lower the signal
Outline: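 Steps: transfect HepG2 with multiplexed cis-element reporter constructs; dose chemical 24 h; extract RNA with DNase treatment; reverse-transcribe, PCR-amplify, 6-FAM label, HpaI digest; separate fragments by capillary electrophoresis. Activity fitted both directions versus DMSO.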

[10] = target: Hypoxia-inducible factor 1-alpha (Homo sapiens) (UniProt Q16665); test: ATG_HIF1a_CIS: Attagene CIS-FACTORIAL HepG2 Assay for human Hypoxia Inducible Factor 1 (HIF1A) (AID 2282951); conditions: HepG2 Attagene cis-factorial HIF1a reporter transcription; actives raise or lower the signal
Outline: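 Transient MRTU transfection of human HepG2 liver cells, 24 h compound treatment, then total RNA isolation, oligo(dT) reverse transcription, PCR amplification, fluorescent labelling and capillary electrophoresis of reporter fragments. Gain or loss relative to DMSO.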

[11] = target: Hepatocyte nuclear factor 6 (Homo sapiens) (UniProt Q9UBC0); test: ATG_HNF6_CIS: Attagene CIS-FACTORIAL HepG2 Assay for human Hepatocyte Nuclear Factor 6 (HNF6) (AID 2282952); conditions: HepG2 Attagene cis-factorial HNF6 reporter transcription; actives raise or lower the signal
Outline: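 Activity values derive from bidirectional fitting against DMSO of reporter mRNA levels, measured by capillary electrophoresis of labelled RT-PCR products from HepG2 cells exposed 24 h.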

[12] = target: Heat shock factor protein 1 (Homo sapiens) (UniProt Q00613); test: ATG_HSE_CIS: Attagene CIS-FACTORIAL HepG2 Assay for human Heat Shock Transcription Factor 1 (HSE) (AID 2282953); conditions: HepG2 HSE cis-reporter, Attagene RNA transcription; actives raise or lower the signal
Outline: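 Cells were transfected with cis-element-driven reporter constructs, dosed for 24 h, then total RNA was reverse-transcribed and reporter cDNA amplified, FAM-labelled and digested with HpaI. Fragments were resolved by capillary electrophoresis; gain or loss was fitted against DMSO.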

[13] = ATG_MRE_CIS: Attagene CIS-FACTORIAL HepG2 Assay for human Metal Responsive Element (MRE) (AID 2282954); conditions: HepG2 MRE cis-reporter transcription, Attagene multiplex; actives raise or lower the signal
Outline: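 Cells were transfected with cis-promoter reporter transcription units, then dosed for 24 h. RNA was reverse-transcribed, amplified, fluorescently labelled and resolved by capillary electrophoresis, and activity was fitted in both directions relative to DMSO.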

[14] = ATG_PBREM_CIS: Attagene CIS-FACTORIAL HepG2 Assay for human Phenobarbital-responsive Enhancer Module (PBREM) (AID 2282955); conditions: HepG2 PBREM cis-reporter, Attagene multiplexed transcription; actives raise or lower the signal
Outline: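 Endogenous transcription factors in human liver HepG2 cells drive a PBREM cis-element reporter, whose transcript level after 24 h treatment is quantified by RT-PCR with capillary electrophoresis; activity fitted in both directions against DMSO.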

[15] = target: Paired box protein Pax-6 (Homo sapiens) (UniProt P26367); test: ATG_Pax6_CIS: Attagene CIS-FACTORIAL HepG2 Assay for human Paired Box 6 (PAX6) (AID 2282956); conditions: HepG2 CIS-FACTORIAL PAX6 reporter transcription, RNA readout; actives raise or lower the signal
Outline: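 Fluorescent RT-PCR products separated by capillary electrophoresis report PAX6-linked promoter mRNA in HepG2 cells 24 h post-dose. Curves fitted bidirectionally, DMSO as negative control.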

[16] = ATG_PXRE_CIS: Attagene CIS-FACTORIAL HepG2 Assay for human Pregnane X Receptor Element (PXRE) (AID 2282957); conditions: HepG2 Attagene CIS-FACTORIAL PXRE reporter, mRNA; actives raise or lower the signal
Outline: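 Fluorescent capillary electrophoresis of amplified reporter cDNA gave the signal, collected 24 h after dosing HepG2 cells that held transfected cis-element reporter constructs.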

[17] = ATG_PPRE_CIS: Attagene CIS-FACTORIAL HepG2 Assay for human Peroxisome Proliferator-activated Response Element (PPRE) (AID 2282958); conditions: HepG2 PPRE cis-element reporter, Attagene transcription factor profiling; actives raise or lower the signal
Outline: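 HepG2, transient MRTU transfection (cis promoter elements, endogenous TFs). 24 h dosing. RNA → oligo(dT) RT → PCR → 6-FAM primer extension → HpaI digest → CE. Bidirectional fit vs DMSO.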

[18] = ATG_RORE_CIS: Attagene CIS-FACTORIAL HepG2 Assay for human RAR-related Orphan Receptor Element (RORE) (AID 2282959); conditions: HepG2 Attagene cis-factorial RORE reporter, mRNA; actives raise or lower the signal
Outline: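 Transient MRTU transfection of human HepG2 liver cells (FuGene 6); 24 h compound exposure; TriZol RNA, oligo(dT) RT, PCR, FAM labeling, HpaI cut, CE fragment analysis. DMSO = negative control/baseline.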

[19] = ATG_FoxO_CIS: Attagene CIS-FACTORIAL HepG2 Assay for human Forkhead box O (FoxO) (AID 2282943); conditions: HepG2 Attagene cis-reporter, FoxO element, mRNA; actives raise or lower the signal
Outline: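 HepG2 cells transiently transfected with cis-promoter-driven multiple reporter transcription units; 24 h after chemical dosing, reporter mRNA quantified by RT-PCR, fluorescent primer extension, HpaI digestion and capillary electrophoresis. Bidirectional fitting versus DMSO baseline.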

[20] = target: Bile acid receptor (Homo sapiens) (UniProt Q96RI1); test: ATG_IR1_CIS: Attagene CIS-FACTORIAL HepG2 Assay for human Nuclear Receptor Subfamily 1 Group H Member 4 (NR1H4), IR1 submotif (AID 2282946); conditions: IR1 reporter transcription, actives raise or lower the signal
Outline: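 Readout: reporter transcript levels by RT-PCR with fluorescent capillary electrophoresis, from HepG2 cells transiently transfected with multiplexed cis-regulated reporters and dosed 24 h. Gain- or loss-of-signal fitted versus DMSO negative control.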

Measured: AC50

Sequence of Hepatocyte nuclear factor 3-beta (Homo sapiens) (Q9Y261 whole entry, looked up): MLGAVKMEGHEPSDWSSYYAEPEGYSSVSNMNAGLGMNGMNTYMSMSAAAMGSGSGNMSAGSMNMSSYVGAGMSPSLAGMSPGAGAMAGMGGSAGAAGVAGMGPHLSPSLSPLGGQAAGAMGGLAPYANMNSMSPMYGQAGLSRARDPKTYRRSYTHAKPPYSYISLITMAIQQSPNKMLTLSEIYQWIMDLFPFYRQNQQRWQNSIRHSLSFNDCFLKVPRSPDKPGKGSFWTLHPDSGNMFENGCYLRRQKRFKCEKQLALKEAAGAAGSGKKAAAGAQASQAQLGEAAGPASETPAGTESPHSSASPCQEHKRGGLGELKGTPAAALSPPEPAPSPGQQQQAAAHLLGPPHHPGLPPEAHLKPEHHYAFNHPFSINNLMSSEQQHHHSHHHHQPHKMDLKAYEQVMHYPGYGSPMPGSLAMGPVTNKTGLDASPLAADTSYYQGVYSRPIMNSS
Sequence of Hepatocyte nuclear factor 6 (Homo sapiens) (Q9UBC0 whole entry, looked up): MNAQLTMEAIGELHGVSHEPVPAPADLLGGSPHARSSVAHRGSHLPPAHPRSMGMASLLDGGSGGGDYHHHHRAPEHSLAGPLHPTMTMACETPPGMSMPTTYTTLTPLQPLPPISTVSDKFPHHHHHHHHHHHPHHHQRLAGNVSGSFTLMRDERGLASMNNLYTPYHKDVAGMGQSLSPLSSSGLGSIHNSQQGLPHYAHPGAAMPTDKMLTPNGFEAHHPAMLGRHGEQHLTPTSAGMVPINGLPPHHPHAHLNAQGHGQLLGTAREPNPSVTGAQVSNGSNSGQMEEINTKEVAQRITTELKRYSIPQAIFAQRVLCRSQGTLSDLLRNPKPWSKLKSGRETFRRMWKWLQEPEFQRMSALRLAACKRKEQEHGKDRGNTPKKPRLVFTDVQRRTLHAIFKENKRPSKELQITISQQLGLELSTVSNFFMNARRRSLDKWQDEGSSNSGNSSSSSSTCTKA
Sequence of Paired box protein Pax-6 (Homo sapiens) (P26367 whole entry, looked up): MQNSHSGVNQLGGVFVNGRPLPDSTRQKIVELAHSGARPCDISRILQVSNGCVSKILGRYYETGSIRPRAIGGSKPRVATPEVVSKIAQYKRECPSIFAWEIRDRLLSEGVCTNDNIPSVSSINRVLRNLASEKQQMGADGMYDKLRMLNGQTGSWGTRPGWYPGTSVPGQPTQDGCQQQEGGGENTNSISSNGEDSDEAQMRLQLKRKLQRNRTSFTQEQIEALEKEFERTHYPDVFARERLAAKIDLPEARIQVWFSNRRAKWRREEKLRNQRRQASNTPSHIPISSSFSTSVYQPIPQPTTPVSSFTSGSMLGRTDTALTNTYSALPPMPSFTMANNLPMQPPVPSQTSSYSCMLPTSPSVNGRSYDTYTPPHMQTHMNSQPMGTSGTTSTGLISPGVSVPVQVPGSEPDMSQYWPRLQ
Sequence of Hypoxia-inducible factor 1-alpha (Homo sapiens) (Q16665 whole entry, looked up, the tested form may be a part): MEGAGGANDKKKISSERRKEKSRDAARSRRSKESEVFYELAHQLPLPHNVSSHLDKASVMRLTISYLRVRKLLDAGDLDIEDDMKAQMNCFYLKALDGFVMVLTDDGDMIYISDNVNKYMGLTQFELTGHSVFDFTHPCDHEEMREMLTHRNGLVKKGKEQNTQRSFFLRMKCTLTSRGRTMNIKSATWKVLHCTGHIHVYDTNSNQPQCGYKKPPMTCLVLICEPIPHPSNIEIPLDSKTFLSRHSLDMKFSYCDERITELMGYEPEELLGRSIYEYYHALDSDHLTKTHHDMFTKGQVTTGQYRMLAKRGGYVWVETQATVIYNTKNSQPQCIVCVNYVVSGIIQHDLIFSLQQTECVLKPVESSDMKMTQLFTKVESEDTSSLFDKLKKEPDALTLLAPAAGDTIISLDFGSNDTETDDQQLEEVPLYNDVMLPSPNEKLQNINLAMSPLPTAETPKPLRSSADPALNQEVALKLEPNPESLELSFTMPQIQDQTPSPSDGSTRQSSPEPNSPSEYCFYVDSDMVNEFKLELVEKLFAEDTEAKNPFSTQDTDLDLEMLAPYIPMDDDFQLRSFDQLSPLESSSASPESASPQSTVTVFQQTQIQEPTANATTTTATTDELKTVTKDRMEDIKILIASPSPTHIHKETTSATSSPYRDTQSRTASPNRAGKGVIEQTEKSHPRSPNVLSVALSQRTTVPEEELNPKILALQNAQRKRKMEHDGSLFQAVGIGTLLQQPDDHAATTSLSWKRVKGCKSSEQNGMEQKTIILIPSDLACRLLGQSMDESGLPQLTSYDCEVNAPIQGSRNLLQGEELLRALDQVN
Sequence of Heat shock factor protein 1 (Homo sapiens) (Q00613 whole entry, looked up, the tested form may be a part): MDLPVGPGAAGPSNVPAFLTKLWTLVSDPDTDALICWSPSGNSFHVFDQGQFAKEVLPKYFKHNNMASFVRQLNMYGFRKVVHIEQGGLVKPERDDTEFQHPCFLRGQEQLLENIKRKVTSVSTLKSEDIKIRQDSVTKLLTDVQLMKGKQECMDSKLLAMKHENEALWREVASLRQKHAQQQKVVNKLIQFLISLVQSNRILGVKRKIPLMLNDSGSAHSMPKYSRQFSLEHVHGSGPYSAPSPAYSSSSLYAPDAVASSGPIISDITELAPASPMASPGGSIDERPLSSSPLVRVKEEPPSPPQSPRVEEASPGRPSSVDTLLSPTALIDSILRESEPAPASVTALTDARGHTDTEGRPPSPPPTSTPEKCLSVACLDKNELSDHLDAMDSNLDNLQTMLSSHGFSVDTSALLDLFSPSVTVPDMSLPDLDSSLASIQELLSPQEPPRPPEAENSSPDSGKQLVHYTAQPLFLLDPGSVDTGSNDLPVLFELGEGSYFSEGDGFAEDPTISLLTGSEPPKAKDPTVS
Sequence of Bile acid receptor (Homo sapiens) (Q96RI1 whole entry, looked up): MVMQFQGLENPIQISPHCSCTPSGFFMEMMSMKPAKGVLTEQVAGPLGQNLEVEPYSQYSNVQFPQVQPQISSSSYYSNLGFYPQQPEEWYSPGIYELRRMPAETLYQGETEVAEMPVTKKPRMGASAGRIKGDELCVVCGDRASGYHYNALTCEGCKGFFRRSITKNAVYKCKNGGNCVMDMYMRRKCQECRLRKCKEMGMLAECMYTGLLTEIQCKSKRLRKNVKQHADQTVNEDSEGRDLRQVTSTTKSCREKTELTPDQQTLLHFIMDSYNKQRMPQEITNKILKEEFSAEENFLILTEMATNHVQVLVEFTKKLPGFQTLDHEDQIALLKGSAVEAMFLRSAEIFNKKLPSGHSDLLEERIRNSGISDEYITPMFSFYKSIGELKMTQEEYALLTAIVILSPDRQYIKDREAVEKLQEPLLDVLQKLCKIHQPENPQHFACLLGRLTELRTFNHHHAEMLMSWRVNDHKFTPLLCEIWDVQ

CCOP(=O)(OCC)OC(=CCl)c1ccc(Cl)cc1Cl
active: [1] 11.1 µM | [14] 6.62 µM | [16] 0.754 µM
not listed: [19] | [20]
inactive: all other assays above

CCCSP(=S)(OCC)Oc1ccc(SC)cc1 (stereo not given)
active: [1] 7.28 µM | [14] 2.14 µM | [16] 2.92 µM
not listed: [6] | [9] | [13] | [20]
inactive: all other assays above

O=C(NC(=O)c1c(F)cccc1F)Nc1ccc(Cl)cc1
not listed: [6] | [13] | [16] | [20]
inactive: all other assays above

C=CCN=C=S
not listed: [6] | [13] | [20]
inactive: all other assays above

Fc1cccc(Cl)c1CCl
active: [12] 159 µM | [15] 73.9 µM
not listed: [19]
inactive: all other assays above

N#CCCC(Br)(C#N)CBr (stereo not given)
active: [5] 53.6 µM | [20] 53.9 µM | [7] 60.8 µM | [11] 33.4 µM | [12] 62.9 µM | [13] 49.5 µM | [15] 46.3 µM | [16] 33.4 µM
not listed: [9] | [19]
inactive: all other assays above

Nc1ccc(-c2ccccc2)cc1
active: [1] 32 µM | [13] 56.8 µM
not listed: [6] | [9] | [16] | [17] | [20]
inactive: all other assays above

O=C(CCl)NCO
not listed: [6] | [16] | [17] | [20]
inactive: all other assays above

CCOCn1c(-c2ccc(Cl)cc2)c(C#N)c(Br)c1C(F)(F)F
active: [2] 60.1 µM | [5] 157 µM | [20] 38.3 µM | [6] 38.1 µM | [7] 1.42 µM | [8] 148 µM | [11] 184 µM | [12] 53.2 µM | [13] 34.7 µM | [15] 2.77 µM | [16] 0.46 µM | [17] 4.17 µM | [18] 3.54 µM
inactive: [1] | [3] | [4] | [9] | [10] | [14]

COCCl
not listed: [1]
inactive: all other assays above

O=NN1CCOCC1
active: [16] 69.6 µM
not listed: [14] | [19] | [20]
inactive: all other assays above

CCCCS(=O)(=O)Cl
not listed: [1]
inactive: all other assays above

ClCCCCl
not listed: [1] | [17]
inactive: all other assays above

CCCCCCCCCCCCOS(=O)(=O)O
inactive: [2] | [3] | [19] | [4] | [5] | [6] | [7] | [8] | [9] | [10] | [11] | [15] | [16]
active: [10] 11.1 µM

C[CH2][Hg][S]c1ccccc1C(=O)O
active: [2] 3.71 µM | [19] 2.29 µM | [4] 1.99 µM | [7] 6.49 µM | [11] 4.19 µM | [13] 3.71 µM | [15] 4.42 µM | [16] 5.8 µM | [17] 0.814 µM | [18] 2.97 µM
inactive: [3] | [5] | [20] | [6] | [8] | [9] | [10] | [12] | [14]
